Screening results deposited in PubChem by National Center for Advancing Translational Sciences (NCATS).
Hits are enriched below; roughly 21% of the tested compounds scored in any of these assays.
AMA1-RON2 inh: AMA1-RON2 (P. falciparum) interaction inhibition; AlphaScreen AMA1-biotinylated RON2 peptide binding; Potency, µM (highest dose often 58.2 µM), for inactives: top-dose activity change, negative = inhibition, usual class: inhibitors; 0.2% of 360,000 active; AID 720542;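 note: potency is the fitted concentration of half-maximal effect; 0% = vehicle wells and -100% = peptide control; nearly all actives have a fitted effect of over 45% in size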
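AMA1 (3D7) with his tag at 25 nM final met compounds first, then biotinylated RON2 peptide at 25 nM; detection used donor plus acceptor beads, 10 µg/mL apiece, read by AlphaScreen after 30 min at room temperature.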
Shiga toxin inh: inhibitors of Shiga toxin in Vero cells. Vero cells, Shiga toxin protein synthesis inhibition reporter. inhibition, % at 38.7 µM. 9.2% of 290,000 active. AID 2315; in the data active = inhibition mostly above about 28%, no sharp cut-off; inactive = mostly below about 43%; note: 0% is about no effect
Pf growth 96h: P. falciparum growth inhibition at 96 hours. P. falciparum luciferase reporter growth, 96 h. AID 504834. 6.9% of 320,000 active. Potency, µM (titrated, usually from 28.7 µM), inactives show at the top dose activity change, negative = inhibition, usual class: inhibitors; note: potency is the fitted concentration of half-maximal effect; % is set by controls: 0 for no effect and ±100 for the full control effect
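Parasite growth measured via integrated firefly luciferase reporter in P. falciparum. Infected erythrocytes at 2% hematocrit, 0.05% parasitemia final were treated 96 hours at 37 C under 5% CO2, and luminescence was read.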
Cycloheximide cs: counter-screen hit for Shiga toxin inhibitors, cycloheximide | cell reporter, cycloheximide protein synthesis inhibition counterscreen | max response, % | 12% of 300,000 active | AID 2314; in the data active = max response mostly above about 13%, no sharp cut-off; inactive = mostly below about 14%; note: read at 38.3 µM for the half of the compounds with a filed dose; 0% is about no effect
HCV inh: blocks hepatitis C virus | Huh7.5.1 HCVcc-Cre infection, luciferase reporter, 44 h | Potency, µM (highest dose often 41.8 µM), without a hit: at the top dose activity change, negative = inhibition, most hits filed as inhibitors | 3.4% of 340,000 active; note: potency is the fitted concentration of half-maximal effect; % is set by controls: 0 for no effect and ±100 for the full control effect
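Reporter virus HCVcc-Cre (~0.5 moi) infects cells exposed to compound; seeding density 1,000 cells/well with 4 h settling beforehand. Luminescence, 15 sec read, taken 44 h post-infection following a 15 min RT substrate incubation.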
Pf growth 48h: P. falciparum growth inhibition at 48 hours (one generation); AID 504832; P. falciparum luciferase growth in erythrocytes, 48 h; Potency, µM (series often up to 28.7 µM), without a hit: at the top dose activity change, negative = inhibition, hits mostly inhibitors; 5.9% of 310,000 active; note: potency is the fitted concentration of half-maximal effect; % is set by controls: 0 for no effect and ±100 for the full control effect
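A one-generation exposure of luciferase-tagged malaria parasites in RPMI 1640/Albumax erythrocyte culture, 37 C and 5% CO2. Inhibition is inferred from decreased luminescence after adding detection reagent.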
Numbers without * were called inactive; i = inactive; u = inconclusive; x = no result shown; [ ] = remark or other dose. Unless noted, calls come from the whole dose curve; as a rule, active = well fitted curve in the direction sought with a large enough effect; inconclusive = small, poorly fitted or top-dose-only effect, or another doubt; inactive = no such curve, though single readings can be large; an effect the other way counts as inactive or inconclusive.

SMILES | AMA1-RON2 inh | Shiga toxin inh | Pf growth 96h | Cycloheximide cs | HCV inh | Pf growth 48h
Cc1cc(C(=O)Nc2cccc3ccccc23)co1 | 1% | 28 | u | 14* | 1% | 26%
CC1(C(=O)Nc2cccc3cccnc23)CCN1Cc1ccc(-c2ccccc2)o1 (centres undefined) | 80% | x | x | x | x | x
Cc1ccc(/C(=N\O)c2oc3c(C)c4oc(=O)cc(C)c4cc3c2C)cc1 | -3% | 21 | 9.3µM* | -3 | 5.6µM* | u
OC1(C(F)(F)F)CC(c2ccc3ccccc3c2)=NO1 (centres undefined) | 9% | 48* | 31% | 38* | 16% | 3%
Cc1ccc(N(CC(=O)NC2CCCC2)C(=O)CCC(=O)Nc2ccccn2)cc1C | -17% | 7 | -6% | 11 | -21% | -21%
CN(C(=O)COC(=O)c1ccc(-c2ccc(O)cc2)cc1)C1CCS(=O)(=O)C1 (centres undefined) | 0% | 24 | 31% | -2 | -6% | 30%
CCOC(=O)c1sc(NC(=O)c2cccc(S(=O)(=O)N(CC)CC)c2)cc1C | -7% | -8 | 2.1µM* | 0 | u | x
c1ccc(-c2cc(-c3nnc4n3N=C(c3ccc5ccccc5c3)CS4)[nH]n2)cc1 | -1% | 17 | u | 3 | 9% | 12µM*
Cc1ccc(OCCN2CCN(C(=O)CCC(=O)Nc3nnc(C(C)C)s3)CC2)cc1 | -4% | 4 | 2.9µM* | 8 | u | 10µM*
CCCCc1nnc(SCCSc2nnc(CCCC)n2N)n1N | -15% | 22 | 13µM* | 6 | -11% | -12%
COc1cccc(C(=O)NCCS(=O)(=O)N2CCN(C(=O)c3ccco3)CC2)c1 | -11% | x | u | x | 10% | u
Cc1nnc(NC(=O)C2CCCO2)s1 (centres undefined) | 16% | 6 | x | 4 | 11% | 26%
O=C(/C=C/c1ccccc1)NC(=S)Nc1cccnc1 | 2% | -2 | u | 12 | 20% | 32%
CCN(CC)c1ccc(NC(=O)c2cccc(C)c2OC)c(C)c1 | -28% | 87* | 24% | 65* | u | 106%
O=C(NN1CCOCC1)c1ccccc1 | 18% | -22 | 10% | 6 | 16% | u
CC(C)C(=O)Nc1ccc(Nc2ccccc2)cc1 | -5% | 15 | -31% | 17* | -13% | 18%
Cc1ccc(CNC(=O)c2ccc(N3CCC4(CC3)CC(c3cccc(Br)c3)=NO4)c([N+](=O)[O-])c2)cc1 | -14% | x | u | x | -18% | u
CC(C)CCNC(=O)[C@H](CSCc1ccccc1)N1Cc2ccccc2C1=O | 3% | -16 | u | -3 | -1%[8.37 µM] | -5%
O=C(CSC(=S)N1CCCC1)c1ccccc1 | 4% | 67* | 17% | 48* | -7% | 2%
C[C@H]1[C@H](NC(=O)/C(=N/OC(C)(C)C(=O)O)c2csc(N)n2)C(=O)N1S(=O)(=O)O (stereo in doubt) | x | x | -7%[12.8 µM] | x | x | -11%[12.8 µM]
Cc1ccc(Nc2ccc(C(=O)NC3CCCCC3)cn2)cc1 | -8% | 6 | u | 13 | -20% | u
COc1ccc(-c2cc(C(=O)Nc3ccc(C)c(N)c3)c3ccccc3n2)cc1 | -27% | 118* | -34% | 19* | 11µM* | u
CN(C)c1cccc(C(=O)Nc2cccc(S(=O)(=O)NC3=NCCC3)c2)c1 | 9% | 70* | 56% | 33* | 3% | 40%
CCc1ccc2c(CN3CCN(S(=O)(=O)c4ccccc4F)CC3)cc(=O)oc2c1 | 0% | x | x | x | 13µM* | x
Cc1ccc(C)c(NC(=O)CCc2c(C)nn(-c3ccc(N4CCCCC4)nn3)c2C)c1 | -2% | -2 | u | 18 | u | -8%
SMILES | AMA1-RON2 inh | Shiga toxin inh | Pf growth 96h | Cycloheximide cs | HCV inh | Pf growth 48h
CCS(=O)(=O)N1Cc2ccccc2CC1C(=O)Nc1nc2c(C)cccc2s1 (centres undefined) | 0% | 60* | u | 27* | u | 36%
CC(C)c1ccc(C(O)c2nc3ccccc3n2C)cc1 (centres undefined) | 16% | 22 | -20% | 9 | -15% | u
COc1cccc(CNC(=O)CSc2nc(=O)n(Cc3ccncc3)c3c2CCC3)c1 | 19% | x | u | x | -19% | 10µM*
CC(=O)c1ccc(NC(=O)COC(=O)CCC2CCCC2)cc1 | -10% | x | x | x | 10% | x
CC(=O)c1cc2c(cc1NC(=O)Cc1c(C)noc1C)OCO2 | 8% | x | x | x | u | x
CC(CCN1CCC(CN2C(=O)C(=O)NC[C@@H]2Cc2ccccc2)CC1)c1ccccc1 (some centres undefined) | 4% | x | x | x | 9% | x
Cc1cc(S(=O)(=O)NCCN2CCOCC2)ccc1Cl | -5% | -6 | -3% | -8 | 11% | x
COc1ccc(Cl)cc1-c1cc(C(=O)NCc2cccs2)[nH]n1 | 14% | x | x | x | x | x
Brc1ccccc1/C=N/Nc1ccccn1 | -17% | 51* | 144% | 24* | 4% | 99%
CC(O/N=C(\N)c1ccccc1)C(=O)Nc1cccc(C(F)(F)F)c1 (centres undefined) | -2% | x | x | x | u | x
CC(C)c1ccc(/C=C/c2ccc(=O)n(C)n2)cc1 | 6% | 93* | 145% | 27* | -10% | 147%
CCOC(=O)C1(CCc2ccccc2)CCN(C(=O)CCn2cncn2)CC1 | 2% | 63* | u | 32* | 11% | -3%
O=C(C1CCN(S(=O)(=O)c2cccc3cccnc23)CC1)N1CCCCC1 | -2% | -8 | 6% | 10 | 15% | -20%
COC(=O)c1ccc(C23CC4(C2)[C@H](CN(Cc2ccc(-c5ccccc5)cc2)[C@@H]4c2ccccc2)C3c2ccc(C(F)(F)F)cc2)cc1 (some centres undefined) | 0% | -4 | u | -2 | 3%[8.37 µM] | u
Cc1cc(C)cc(NC(=O)c2cccc(N3C(=O)C4C5C=CC(C5)C4C3=O)c2)c1 (centres undefined) | -3% | 40 | 4.7µM* | -2 | -12% | u
CCOc1ccc(C(=O)NC(C)C2COc3ccccc3O2)cc1 (centres undefined) | -8% | 34 | 1% | 11* | -21% | 33%
CCOC(=O)c1c(C)nc(C)c(C(=O)OCC)c1-c1cccnc1 | -8% | 4 | u | -4 | -9% | 73%
CCOc1ccc(C(=O)NCC(C)NC(=O)c2ccc(OCC)cc2)cc1 (centres undefined) | -16% | 0 | 0% | 1 | 10% | 7%
O=C(c1cc(-c2ccccc2)nc2ccccc12)N1CCN(c2ccccc2O)CC1 | -29% | 46* | 9.3µM* | 15* | u | 15µM*
CC(C)=CCC/C(C)=C/CO | x | x | 10% | x | x | 4%
O=C(CCNC(=O)C1CCN(S(=O)(=O)c2ccc(F)cc2)CC1)NC1CC1 | 0% | -2 | 7% | 13 | 21% | 35%
CC1(C)SC(=S)N(/N=C/c2cccnc2)C1N(O)C(=O)Nc1ccccc1 (centres undefined) | 18% | 23 | u | -3 | -10% | -8%
CC(C)CCN1C(=O)c2ccccc2C1c1nnnn1C(C)C (centres undefined) | 2% | x | x | x | x | x
